# Measurements published in ChEMBL document CHEMBL1201862, “PubChem BioAssay data set” (2004).
# The whole screen tested about 57,000 sequences, of which about 3,700 (6.5%) were called active. No stated cut-off is given here; in the data, active = GI50 up to about 1.1 µM and inactive = higher. These entries were drawn from the full list. Potency and affinity values are given separately.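 Five compound concentrations were applied to cells in 96-well plates for 48 hours; endpoints were derived by simple linear interpolation of the resulting dose-response curve. The concentration for 50% growth inhibition is given as GI50.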
# Tested on: IGROV-1
# Test: NCI tumour cell line growth inhibition, 48 h
row,Substance,GI50 [µM]
1,"[Bis(aminomethyl)pentamethylenesilane]dichloropaltinum(II), CHEMBL2146202",41.9
2,"[Bis(aminomethyl)pentamethylenesilane]tetrachloropaltinum(IV), CHEMBL2146204",10.5
3,"CISPLATIN, CHEMBL11359",2.02
4,"mu-(1,7-nanodiamine-N,N')bis-(cis-aminedichloroplatimum (II)), CHEMBL2146215",29
5,"[Bis(aminomethyl)tetramethylenesilane]dichloropaltinum(II), CHEMBL2146205",36.8
6,"[Bis(aminomethyl)dimethylsilane]dichloroplatinum (II), CHEMBL2146201",> 100
7,"[Bis(aminomethyl)diethylsilane]tetrachloroplatinum(IV), CHEMBL2146203",15.5
8,"[Bis(aminomethyl)ethylmethylsilane]tetrachloroplatinum(IV), CHEMBL2146192",16
9,"cis-Bis[[(trimethylsilyl)methyl]amino]tetrachloroplatinum(IV), CHEMBL2146191",15.4
10,"[Bis(aminomethyl)dimethylsilane]tetrachloroplatinum(IV), CHEMBL2146190",15.4
11,"[Bis(aminomethyl)tetramethylenesilane]tetrachloropaltinum(IV), CHEMBL2146189",6.1
